PubChem BioAssay AID372 (MTDP, 2006)
In all, about 100,000 compounds went through this assay and about 770 (0.77%) were called active. No stated cut-off is given here; in the data, active means inhibition above about 50%; inactive means the rest. For the sample, actives were picked, then their nearest neighbours and some compounds at random.

Molecular target: Gag-Pol polyprotein (Human immunodeficiency virus type 1 group M subtype B (isolate HXB2)) (UniProt P04585)
Experiment: RNase H inhibition, HIV 1 Gag Pol polyprotein, FRET biochemical assay, screening (AID 372)
Conditions: HIV-1 RT RNase H, FRET RNA/DNA substrate fluorescence; at 10 µM; stronger effect = higher value

SMILES	inhibition
Cc1ccc(/C=C/C(=O)NC(=S)Nc2ccc(S(=O)(=O)N=C(N)N)cc2)cc1	63% (active)
O=[N+]([O-])c1cc2c(cc1C=Nc1cc(Cl)cc(Cl)c1)OCO2	5% (inactive)
S=C(NCCOc1cccc2ccccc12)Nc1cccc2ccccc12	45% (inactive)
COc1ccc(/C(C)=N/OCC(=O)N2CCN(C(c3ccccc3)c3ccccc3)CC2)cc1OC	51% (active)
CCOC(=O)C1=C(C)N=c2s/c(=C\c3ccc(-c4cc(C)c(C)c([N+](=O)[O-])c4)o3)c(=O)n2C1c1ccccc1 (configuration not stated)	46% (inactive)
Cc1cccc2c(N=NC(=O)COc3cccc(Br)c3)c(O)n(C)c12	20% (inactive)
O=[N+]([O-])c1cc([N+](=O)[O-])c(N2CCN(c3ccccc3Cl)CC2)cc1Nc1ccc(Br)cc1	5% (inactive)
CCOc1cc(C(=S)N2CCC(C)CC2)ccc1O	50% (active)
Cc1cc(/C=C2/SC(=S)NC2=O)c(C)n1-c1ccc(Cl)cc1	2% (inactive)
O=C(CSc1nc2ccccc2s1)NNC(=S)Nc1ccc(Cl)cc1	65% (active)
COc1ccc(-c2csc(/C(C#N)=C/c3ccc(O)cc3)n2)cc1OC	24% (inactive)
COC(=N)/C(C#N)=C/c1c(O)n(-c2c(Cl)cccc2Cl)c2ccccc12	1% (inactive)
COc1ccc(C(N)=CC(=O)C(C)(C)C)cc1	7% (inactive)
COC(=O)C1=C(C(=O)OC)SC(=C2C(=S)C(C)(C)N(C(=O)/C=C/c3ccc(OC)c(OC)c3)c3ccc(OC)cc32)S1	53% (active)
O=C(Nc1ccc2oc(-c3ccccc3F)nc2c1)C(Cl)(Cl)Cl	8% (inactive)
CCN(Cc1ccccc1)C(=O)c1ccccc1C	6% (inactive)
Cc1c(Cl)cccc1-c1ccc(C(=O)Nc2ccc(-c3nc4ccccc4o3)cc2)o1	54% (active)
O=C1C(Cc2ccccc2)S/C(=N/N=C/c2cccc([N+](=O)[O-])c2)N1c1ccccc1 (configuration not stated)	20% (inactive)
COc1cccc(OCCOc2c(Cl)cc(/C=C3/SC(=S)NC3=O)cc2OC)c1	23% (inactive)
CCOc1ccccc1NC(=O)c1c(NC(=O)c2ccco2)sc2c1CCC(C)C2 (configuration not stated)	7% (inactive)
O=C(Nc1ccc(I)cn1)C12CC3CC(CC(C3)C1)C2	7% (inactive)

SMILES	inhibition
O=C(Nc1cccc(Cl)c1Cl)c1ccc(Br)o1	16% (inactive)
Clc1cccc(OCCN2CCOCC2)c1Cl	0% (inactive)
NNC(=O)c1cc(C(=O)O)nc2ccc(Br)cc12	6% (inactive)
NS(=O)(=O)c1ccc(Nc2nc(-c3ccccn3)cs2)cc1	3% (inactive)
O=CNC(NC(=S)Nc1cc(Cl)ccc1Cl)C(Cl)(Cl)Cl (configuration not stated)	17% (inactive)
COc1cccc(OCCOC(=O)Nc2ccc(Cl)c(Cl)c2)c1	50% (active)
O=c1[nH]c(-c2ccc(Br)cc2)nc2ccccc12	13% (inactive)
COc1ccc(C)cc1NC(=O)C(=O)NCc1ccc(Cl)cc1	44% (inactive)
COc1ccc(-c2ccccc2)cc1NCc1ccc(C)s1	17% (inactive)
Cc1ccc(S(=O)(=O)/N=C2/C=C(Sc3nnnn3-c3ccccc3)C(=O)c3ccccc32)cc1	43% (inactive)
C=CCc1cccc2cc(C(=O)Nc3ccc(C)c(Cl)c3)c(=O)oc12	0% (inactive)
COc1ccc(/C=C2/Sc3ccccc3C2=O)cc1	5% (inactive)
O=C(COc1ccccc1Cl)Nc1cccc(S(=O)(=O)c2cccc(NC(=O)COc3ccccc3Cl)c2)c1	54% (active)
CCOc1ccc(N2C(=O)NC(=O)/C(=C\c3ccc(Br)o3)C2=O)cc1	1% (inactive)
O=C1c2ccccc2C(=O)N1c1ccc(-c2nc3ccccc3[nH]2)cc1	0% (inactive)
Oc1c(Br)cc(/C=N/Nc2nnc3c(n2)[nH]c2ccccc23)c(O)c1Br	12% (inactive)
CC1=NN(c2nc(-c3ccc(F)cc3)cs2)C(=O)/C1=C\c1ccc(O)cc1	45% (inactive)
COc1ccc(C(=O)Nc2nccs2)c(OC)c1	4% (inactive)
Cc1ccc(C)c(NCn2nnc3ccccc32)c1	10% (inactive)
Cc1ccc2nc3c(N)c(Cl)cc4c3c(c2c1)-c1ccccc1C4=O	56% (active)
C/C(=N\NC(=O)c1cc(C)[nH]n1)c1ccc(N)cc1	5% (inactive)

SMILES	inhibition
CCC(C)c1ccc(NC(=O)Cc2ccc(Cl)cc2)cc1 (configuration not stated)	10% (inactive)
Cc1cc(I)ccc1NC(=O)c1ccc(-c2ccccc2[N+](=O)[O-])o1	49% (inactive)
CC1=NN(c2ccc(S(N)(=O)=O)cc2)C(=O)/C1=C\c1ccc(-c2cc([N+](=O)[O-])ccc2Cl)o1	46% (inactive)
COc1cc(C=C2C(=O)c3ccccc3C2=O)ccc1OCc1ccc(F)cc1	7% (inactive)
COc1ccc(OCC(=O)N=Nc2c(O)n(C)c3c(C)cccc23)c(Br)c1	4% (inactive)
Cc1cc(=O)oc2cc(OC(=O)CCCOc3ccc(Cl)cc3Cl)ccc12	18% (inactive)
COc1cccc2c1NC(c1ccc(F)cc1)C1CC=CC21 (configuration not stated)	35% (inactive)
S=c1[nH]c2ccccc2n1CCOc1ccccc1	30% (inactive)
Cc1ccc(-c2ccccc2)n1-c1ccccc1C(=O)O	12% (inactive)
CCOc1c(Br)cc(/C=C2/C(=O)NN(c3ccc(C)c(C)c3)C2=O)cc1OC	22% (inactive)
Cc1ccc(C(=O)Nc2ccc3nn(-c4ccc(F)cc4)nc3c2)cc1[N+](=O)[O-]	40% (inactive)
COc1ccc(CCNC(=O)COc2ccc(Br)cc2Cl)cc1OC	53% (active)
CCOc1ccc(N2C(=O)NC(=O)/C(=C/c3cccc4ccccc34)C2=O)cc1	73% (active)
CCOc1ccccc1N(CC(=O)N/N=C(\C)c1cccc(NC(=O)c2ccccc2)c1)S(=O)(=O)c1ccccc1	5% (inactive)
N#CC1=C(N)OC2=C(C(=O)CC(c3ccccc3)C2)C1c1cccc(F)c1 (configuration not stated)	11% (inactive)
N#C/C(=C\c1cccc(Br)c1)c1nc(-c2cccc([N+](=O)[O-])c2)cs1	22% (inactive)
O=C(c1cccc(Br)c1)N1N=C(c2ccccc2)CC1(O)C(F)(F)F (configuration not stated)	50% (active)
COc1ccc(-c2csc(/C(C#N)=C/c3ccc(O)c(O)c3)n2)cc1OC	84% (active)
Cc1ccc2oc(-c3cccc(NC(=O)c4cccc([N+](=O)[O-])c4)c3)nc2c1	0% (inactive)
Cc1ccc2cccc(OS(=O)(=O)c3ccccc3C)c2n1	58% (active)
